# Screening results deposited in PubChem BioAssay by University of Kansas High Throughput Screening Laboratory.
# Pf apPOL block: Pf-apPOL DNA polymerase inhibition. Recombinant Pf-apPOL, molecular beacon fluorescence, 1.5 h. inhibition, % at 10 µM. hit rate 0.25% among 210,000. AID 1794808
# mHTT CaM bind: disrupts binding of mutant huntingtin to calmodulin; P42858; AlphaScreen His-mHTT/GST-CaM binding, luminescence; inhibition, % at 15 µM; hit rate 3.6% among 190,000;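 note: 0% = both proteins with DMSO and 100% = one protein alone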
# * marks the source's active call; other numbers are inactive results; · = no result shown; + = active, no number; ! = a repeat was not active. An excerpt weighted towards active compounds, which were near 3.5% of everything screened. Cut-off read from the data, not from the text of the source: active = inhibition above about 50%; inactive = the rest.
SMILES,Pf apPOL block,mHTT CaM bind
CC(C)C1C(=O)N(Cc2cn(CCC3OCCCO3)nn2)CCS(=O)(=O)N1Cc1ccc(-c2ccc(Cl)c(Cl)c2)cc1 (centres undefined),-6,74*
O=C(CCCc1ccccc1)N1CCN(c2nc(CN3CCCCC3)cs2)CC1,3,11
N/C(=N\OC(=O)Oc1ccccc1)c1ccccn1,-3,+
COc1ccc(-c2nc3cccnc3n2C2CCN(C(=O)c3cccc(F)c3)C2)cc1 (centres undefined),3,28
COc1ccc(OC)c(C2Sc3ccccc3NC3=C2C(=O)c2ccccc23)c1 (centres undefined),-55,71*
CCS(=O)(=O)c1ccc(CC(=O)Nc2nnc(-c3ccccc3Cl)o2)cc1,-8,68*
CN(CC(=O)N1N=C(c2cccs2)CC1c1ccccc1)C(=O)C1CCCC1 (centres undefined),-1,21
CCOC(=O)c1sc(N(NC(=O)c2ccc(Cl)cc2)C(=O)c2ccc(Cl)cc2)c2c1CC(C)(C)CC2=O,2,·
COc1ccccc1NC(=O)c1cccc2c1C(=O)c1ccccc1-2,-2,21
COc1ccc(/C=C2\CCC3=C2OC(N)=C(C#N)C3c2ccc(OC)cc2)cc1 (centres undefined),-10,63*
O=C(NC(Nc1ccc(Br)cc1)C(=O)c1ccccc1)c1cccs1 (centres undefined),-2,63*
CCN1CCC2(CC1)N=C(c1ccccc1O)CC(c1ccc(Cl)cc1)N2 (centres undefined),-2,60*
O=C(c1ccc(Cl)cc1)N1N=C(c2ccc(Cl)cc2)CC1(O)C(F)(F)F (centres undefined),-5,-2
COc1ccc(S(=O)(=O)N=C2C(C)=CC(=O)C(S(=O)(=O)c3ccccc3)=C2C)cc1,-1,30
Cc1ccccc1N=C1Nc2ccc(Cl)cc2N[C@]12C[C@H]1CCCC(=O)N3CC[C@@H](C2)[C@@H]13,3,25
Cc1ccc(C(=O)N2CCC(n3c(-c4ccco4)nc4cccnc43)C2)cc1C (centres undefined),-4,72*
COCc1ccc(-c2c(-c3ccccc3OC)sc3ccccc23)cc1,-3,-38
COc1ccc(C2/C=C\CN(C(=O)c3ccc(C)cc3)CC(=O)N2Cc2ccc(F)cc2)cc1 (centres undefined),-3,75*
NNc1nnc(-c2ccccc2)c(-c2ccccc2)n1,1,100*
Oc1c(CN2CCCCC2)cc(CN2CCCCC2)nc1-c1ccccc1,1,7
CC(C)NC(=O)c1cn2c(n1)CCC(c1cc(F)ccc1F)C2 (centres undefined),-4,7
COc1cccc(Nc2c(C(=O)N3CCCC(C)C3)cnc3nc(C)ccc23)c1 (centres undefined),-1,7
COc1cc(/C=C(\C#N)c2nc3ccccc3[nH]2)cc(OC)c1OC,-3,8
CC(C)CNC(=O)C1COC2(CCCCC2)N1C(=O)c1ccc(Cl)cc1 (centres undefined),2,-3
COc1ccc(-c2nc3cccnc3n2C2CCN(C(=O)Cc3cccnc3)C2)cc1 (centres undefined),-2,6
SMILES,Pf apPOL block,mHTT CaM bind
CCNC(=O)c1nc(N2CCCC2)c2c(C)scc2n1,-4,26
Cc1ccc2[nH]c3c(c2c1)CC(NC(=O)Cc1ccccc1C)CC3 (centres undefined),3,42
CCn1c(SC)nnc1-c1nn(C)c2c1CN(C(=O)c1ccco1)CC2,-6,1
CCCc1ccc(S(=O)(=O)N2CCC(CN3CCCC(C)C3)CC2)cc1 (centres undefined),3,0
CC(=O)Nc1ccc(S(=O)(=O)N(CC#N)CC#N)cc1,-1,1
CCOc1ccccc1CNC(=O)c1ccc2[nH]c3c(c2c1)CN(C(C)=O)CC3,-2,74*
NC(=NOC(=O)c1sccc1Cl)c1ccc(Cl)cc1,-2,·
Cc1ccc2nc(-c3cc(N=Cc4ccc([N+](=O)[O-])cc4)ccc3O)[nH]c2c1,1,55*
CCOc1ccc(C2=C/C(=C/c3ccc(C)c(OC)c3)C(=O)O2)cc1,3,-14
O=C(Nc1ccccn1)c1cc(Br)ccc1Cl,3,3
Cc1ccc(OC(=O)OCC(C)C)c(Br)c1,4,-18
CC1=NN(C(=O)c2cccc(Cl)c2)C(O)(c2ccc(Cl)cc2)C1 (centres undefined),-8,54*
OC(CNCCc1ccccc1)CN1c2ccccc2Sc2ccccc21 (centres undefined),-1,100*
COc1cccc(C2=CC(c3ccc(Br)cc3)n3nnnc3N2)c1 (centres undefined),-3,1
Cc1nc(C)c(-c2nnc(NC(=O)C3CC(=O)N(c4ccc(F)cc4)C3)o2)s1 (centres undefined),-1,97*
CCOc1cc(/C=C2\SC(=N)NC2=O)ccc1OCc1ccccc1,-5,20
Cc1ccc(NC(=O)c2c(C)nc3ccccn23)cc1,1,-4
CCCNC(=O)c1nnn(Cc2ccc(Cl)cc2)c1-n1cccc1,-4,8
O=C(NCC1(O)CCOCC1)c1ccccc1C(F)(F)F,-8,-12
CCCNC(=O)c1c2c(nc3ccc(C)cc13)CCC2,3,8
N#Cc1ccc(-c2ccco2)[nH]c1=O,33,·
Nc1nc2n(n1)C(c1cccs1)CC(c1ccc(Cl)c(Cl)c1)N2 (centres undefined),-8,84*
Clc1ccc(Nc2nc(Oc3ccccc3)nc(N3CCOCC3)n2)cc1,-3,-2
Oc1ccc(C=Nc2ccc(-c3ccccc3)cc2)cc1,-20,5
COc1ccccc1C1=NOC(C(=O)NCc2ccc(F)cc2)C1 (centres undefined),-5,-13
SMILES,Pf apPOL block,mHTT CaM bind
Cc1ccc(N=Cc2cc(Cl)cc([N+](=O)[O-])c2O)cc1,11,6
COCCn1cc2c3c(cccc31)CN(C(=O)Nc1ccc3c(c1)OCO3)CC2,-2,-9
CC(C)Cn1cc2c3c(cccc31)CN(C(=O)Cc1cccs1)CC2,-7,64*
COc1cccc2c1NC(c1ccccc1[N+](=O)[O-])C1CC=CC21 (centres undefined),-1,73*
Cc1cccc(N2CCN(C(=O)c3cn4c(n3)CN(CC(C)C)CC4)CC2)c1C,-8,71*
CC(C(=O)Nc1cccc2c1C(=O)c1ccccc1-2)N1C(=O)C2C3C=CC(C3)C2C1=O (centres undefined),-1,61*
Cc1ccnc(Nc2ccc(NCCNC(=O)c3c(F)cccc3F)nn2)c1,-6,100*
COc1cc(C(=O)Nc2nc3ccccc3n2C)cc(OC)c1OC,-10,57*
COc1ccc(OC)c(Nc2ncnc3c2cnn3-c2ccc(Cl)cc2)c1,-5,7
CCc1ccc(NC(=O)c2cncc(-c3ccc(C)cc3)c2)cc1,0,-9
c1ccc(Cn2c(-c3ccccc3)csc2=Nc2ccccc2)cc1,·,-2
COc1ccc(C2/C=C\CN(Cc3ccco3)CC(=O)N2Cc2ccc(F)cc2)cc1 (centres undefined),-4,61*
COc1ccc(CNC(=O)Cc2ccccc2)cc1OC,6,-3
COc1ccc(N/C(C)=C/C(=O)c2ccccc2)c(OC)c1,-1,51*
CC(C)(C)c1cc(O)c(C(C)(C)C)cc1O,49,12
COc1ccc(C(C(=O)Nc2ccc3c(c2)OCO3)N(C)C(=O)Cc2c[nH]c3ccccc23)cc1 (centres undefined),-11,75*
CC(=O)Nc1nonc1N1C(=N)S/C(=C\c2ccc(-c3ccccc3F)o2)C1=O,0,15
